TRPV1 agonist: agonists of human vanilloid receptor 1 (TRPV1). Q8NER1. TRPV1-expressing cells, Fluo-8 calcium influx, agonist mode. activation, % at 8.33 µM. 0.19% of 320,000 active. AID 540275; in the data active means activation above about 80%; inconclusive means between about 30% and that limit; further: 0% is about no effect
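Cells expressing TRPV1 were dye-loaded with Fluo-8 and read kinetically: 10 s baseline, 3 min after compound (agonist portion), then 2 min after EC20 capsaicin (allosteric enhancer portion). Calcium-bound dye fluorescence at 480/520 nm.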
uPA surface inh: blocks generation of uPA at the cell surface. cell surface uPA generation assay, qHTS. Potency, µM (doses to about 38.3 µM), for inactives: top-dose activity change, negative = inhibition, most hits filed as inhibitors. AID 540303. 0.31% of 330,000 active; active means well fitted inhibition curve with a large enough effect; inconclusive means small, poorly fitted or top-dose-only effect; inactive means no such curve, though single readings can be large or run the other way; tested in mouse RAW 264.7 cells; further: potency means the concentration at half of the fitted maximal effect; on the % scale 0 is the no-effect control and ±100 the full control effect; nearly all actives have a fitted effect of over 55% in size
VP16 counter: inhibits Gal4-VP16 luciferase reporter, ROR gamma counter-screen; AID 2546; 3.5% of 310,000 active; Potency, µM (highest dose often 53.6 µM), without a hit: at the highest dose activity, negative = inhibition, usual class: inhibitors; Drosophila S2 Gal4-VP16 UAS-luciferase, luminescence, 20 h;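 further: Gal4-VP16 expression switched on by copper sulfate through the metallothionein promoter; potency means the concentration at half of the fitted maximal effect; on the % scale 0 is the no-effect control and ±100 the full control effect; nearly all actives have a fitted effect of over 50% in size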
TRPV1 PAM: enhances activation of the human vanilloid receptor TRPV1. Q8NER1. TRPV1-expressing cells, Fluo-8 calcium influx, capsaicin EC20 potentiation. potentiation, % at 8.33 µM. 0.02% of 320,000 active. AID 540277; in the data active means potentiation above about 80%; inconclusive means between about 30% and that limit; further: 0% is about no effect
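Cells expressing TRPV1 were dye-loaded with Fluo-8 and read kinetically: 10 s baseline, 3 min after compound (agonist portion), then 2 min after EC20 capsaicin (allosteric enhancer portion). Calcium-bound dye fluorescence at 480/520 nm.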
RORgamma inh: blocks mouse ROR gamma transcriptional activity | P51450 | 5.4% of 310,000 active | Drosophila S2 Gal4-RORgamma UAS-luciferase reporter, 20 h | Potency, µM (highest dose often 53.6 µM), for the others: at the highest dose activity change, negative = inhibition, actives largely listed as inhibitors; further: potency means the concentration at half of the fitted maximal effect; on the % scale 0 is the no-effect control and ±100 the full control effect; nearly all actives have a fitted effect of over 60% in size
Target sequence (P51450 whole entry, looked up, the tested form may be a part): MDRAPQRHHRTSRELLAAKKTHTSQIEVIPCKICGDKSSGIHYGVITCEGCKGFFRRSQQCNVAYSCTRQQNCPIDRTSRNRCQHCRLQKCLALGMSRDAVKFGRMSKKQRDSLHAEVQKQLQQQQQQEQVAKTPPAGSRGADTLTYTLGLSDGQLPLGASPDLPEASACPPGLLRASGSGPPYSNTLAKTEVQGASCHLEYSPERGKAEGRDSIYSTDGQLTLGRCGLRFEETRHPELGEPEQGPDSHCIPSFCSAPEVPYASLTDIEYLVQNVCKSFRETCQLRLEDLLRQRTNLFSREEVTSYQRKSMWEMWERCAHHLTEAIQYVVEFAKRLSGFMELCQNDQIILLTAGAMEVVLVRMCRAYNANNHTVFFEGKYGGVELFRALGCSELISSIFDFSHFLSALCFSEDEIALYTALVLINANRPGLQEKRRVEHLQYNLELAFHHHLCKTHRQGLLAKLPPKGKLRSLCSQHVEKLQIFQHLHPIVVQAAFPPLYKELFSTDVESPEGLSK
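ROR gamma transcriptional activity was tracked as Gal4-UAS luciferase output in stably transfected Drosophila Schneider cells, with compound added 1 hr before 700 uM copper sulfate induction and a 20 hr ambient-temperature incubation.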
The depositor's hits bear a star; ? = inconclusive; nt = no result given; [ ] = remark or other dose. In the library only some 5.8% were active in any assay of this set; here they are far more common. Unless noted, the call rests on the fitted dose curve; in most records, active means well fitted curve in the direction sought with a large enough effect; inconclusive means small, poorly fitted or top-dose-only effect, or another doubt; inactive means no such curve, though single readings can be large; an effect the other way counts as inactive or inconclusive.

SMILES | TRPV1 agonist | uPA surface inh | VP16 counter | TRPV1 PAM | RORgamma inh
Cc1sc(N)nc1-c1ccc2c(c1)OCCO2 | -4 | 2% | 1% | 17 | -12%
Cc1ccccc1C1CC(=O)Oc2cc(C)c(Br)c(C)c21 (stereo unspecified) | nt | nt | -21% | nt | -8%
Cc1ccc(NC(=S)Nc2ccc(Br)cc2)cc1 | 4 | -8% | ? | -5 | 7.9µM*
FC(F)(F)c1cccc(NC(=S)N(CCCN2CCCC2)Cc2cccn2Cc2ccc(Cl)cc2)c1 | 7 | 5% | ? | 2 | 14µM*
Cn1ncc(Cl)c1C(=O)NCC1CCCO1 (stereo unspecified) | -4 | -2% | -4% | 1 | -3%
CNC1=C(Cl)C(=O)c2ccncc2C1=O | nt | nt | 5.6µM* | nt | 2.8µM*
O=C(N/N=C/c1ccc([N+](=O)[O-])o1)C(O)c1ccccc1 (stereo unspecified) | 1 | ? | -27% | -4 | 3%
COC(=O)c1cc(NC(=S)NC(=O)c2ccccc2)ccc1N1CCOCC1 | 3 | 15% | ? | 2 | 18µM*
Cc1nc2ccccn2c1C(=O)N/N=C/c1cc(C)n(-c2ccc(Br)cc2)c1C | -1 | -2% | ? | 17 | 11µM*
Cc1cccc(Cl)c1NC(=S)NN | -1 | 1% | ? | 5 | 5µM*
CCn1c(SCC(N)=O)nc2sc3c(c2c1=O)CCCC3 | ? | -2% | ? | -7 | 11µM*
Cc1onc(-c2ccccc2Cl)c1C(=O)Nc1nnc(-c2ccc(F)cc2)s1 | 3 | 10% | -12% | 0 | ?
CNC(=S)N(Cc1ccc(Cl)cc1)Cc1cccs1 | 22 | -8% | 7% | -17 | -17%
CCOC(=O)C1=C(CC)OC(N)=C(C#N)C1c1ccc(OC)c(OC)c1OC (stereo unspecified) | 5 | nt | -9% | -18 | -1%
COc1cc(NC(=O)Nc2cccc(C(C)=O)c2)cc(OC)c1OC | 82* | 0% | 1% | -14 | -10%
O=C(Oc1c(CN2CCOCC2)cc(Cl)c2cccnc12)c1ccccc1Br | nt | ? | 4µM* | nt | 6.3µM*
c1ccc(-c2n[nH]c(-c3ccccn3)n2)cc1 | 1 | -5% | 1.1µM* | 3 | 1.1µM*
CC(C)Cn1c(-c2ccc(Br)cc2)c[nH]c1=S | 10 | 4% | 1.6µM* | -3 | 0.63µM*
CC(=O)OC[C@@H]1O[C@H](CCO/N=C\[C@@H](C)[C@H](OCc2ccccc2)C(C)C)C=C[C@@H]1OC(C)=O | nt | nt | -1%[10 µM] | nt | 5%[10 µM]
Cc1ccc(NC(=O)C(=O)Nc2ccccn2)cc1 | 27 | -7% | 5.6µM* | -8 | 6.3µM*
Cc1ccc(SCC(=O)Nc2nnc(-c3ccco3)o2)cc1 | -2 | -2% | nt | 13 | nt
COC(=O)[C@@H]1C[C@@]2(O)[C@H](O)[C@H](O)[C@H](O)C[C@H]2N1Cc1c(F)cccc1Cl | nt | nt | -17% | nt | 7%
C=CCN=c1scc(-c2ccc3c(c2)NC(=O)CO3)n1/N=C(\C)c1ccccn1 | 4 | -5% | ? | -5 | 11µM*
Cc1cc(C)n(-c2nc(NC(C)C)nc(NC(C)C)n2)n1 | 2 | -10% | 2.5µM* | -5 | 0.56µM*
Cc1cccc(C(=O)Nc2ccc(N3CCC(CCN4CCOCC4)CC3)c(C(=O)O)c2)c1 | 5 | nt | nt | -3 | nt
SMILES | TRPV1 agonist | uPA surface inh | VP16 counter | TRPV1 PAM | RORgamma inh
O=C(O)c1ccc(N=NNc2cccc([N+](=O)[O-])c2)cc1 | 1 | 3% | -22% | -2 | 14%
COc1ccc(C(O)c2nc3ccccc3n2C)cc1OC (stereo unspecified) | 3 | -8% | 6.3µM* | 7 | -35%
Cc1cccc(C)c1OCC(=O)NNC(=S)NC(=O)C1CC1 | 1 | -33% | ? | 6 | 18µM*
COc1ccccc1C1=NC(c2ccccc2)CN1c1ccccc1 (stereo unspecified) | 3 | -1% | 2% | -48 | -2%
Cc1ccc(-c2noc(-c3cc4ccccc4oc3=O)n2)cc1 | 9 | 3% | 1% | -3 | 9%
COC1C=CO[C@@]2(C)Oc3c(C)c(O)c4c(O)c(c5c(nc6cc(C)ccn65)c4c3C2=O)NC(=O)/C(C)=C\C=CC(C)C(O)[C@@H](C)C(O)C(C)[C@@H](OC(C)=O)C1C (stereo partly specified) | nt | nt | -6% | nt | -5%
O=C(Nc1nc2ccccc2[nH]1)c1cccc(S(=O)(=O)N2CCOCC2)c1 | 80* | -4% | ? | -26 | 8.9µM*
CCn1c(-c2ccco2)n[nH]c1=S | -2 | 1% | ? | 5 | 16µM*
O=C(Nc1ccc(OCC(=O)N2CCOCC2)cc1)c1ccccc1Cl | -4 | -9% | 7.9µM* | -22 | 11µM*
CCOc1ccc2nc(NC(=O)c3cccc(-c4cc5ccccc5oc4=O)c3)sc2c1 | 0 | 0% | 11µM* | 2 | 11µM*
CCN(CC)CCNC(=O)c1ccc(NC(=O)c2cccc(S(=O)(=O)Nc3ccc(C)cc3)c2)cc1 | 6 | -32% | 16µM* | -2 | -105%
Cc1cccc(/C=N/Nc2nncc3ccccc23)c1 | 6 | -15% | 20µM* | -3 | 2.5µM*
CC(=O)NCCCc1nc2ccccc2n1Cc1cc(C)ccc1C | 89* | 3% | -8% | 2 | -14%
COc1ncc2nc(-c3ccccc3)c(=O)n(C[C@H]3CCCO3)c2n1 | nt | nt | -1% | nt | -16%
Cn1c(C(=O)N2CCOCC2)cc2c(=O)n3ccccc3nc21 | -1 | 1% | 10% | 4 | -18%
Cc1cc(C(=O)CCl)c(C)n1-c1ccon1 | 3 | -11% | ? | 6 | 8.9µM*
CCCCn1c(Cc2ccccc2)n[nH]c1=S | -6 | -2% | -24%[0.365 µM] | 18 | ?
Cc1cc(C(F)(F)F)nn1CC(=O)NNC(=S)NCC(C)C | 2 | nt | -20% | -9 | 7.1µM*
CC1=CC(=O)C=C(C)C1=NOc1ccccc1[N+](=O)[O-] | 14 | ? | ? | -9 | 10µM*
Cc1ccc(NC(=S)Nc2ccc(F)cc2)cc1C | 12 | -14% | 7.1µM* | 7 | 7.1µM*
CC(=O)Nc1ccc(C(=O)Nc2ccc3c(c2)OCCO3)cc1 | 3 | -8% | 0% | 5 | -18%
N#Cc1cc2ccccc2nc1SCc1ccccn1 | 4 | nt | ? | 5 | 6.3µM*
S=C1SCN(Cc2ccco2)CN1Cc1ccco1 | 3 | -14% | 3.2µM* | -5 | 2.5µM*
S=C1NC2=C(CCC/C2=C\c2ccccc2)C(c2ccccc2)N1 (stereo unspecified) | 2 | -1% | 8.9µM* | 0 | 3.5µM*
CN(c1ccccc1)S(=O)(=O)c1ccc(Cl)c(C(=O)Nc2ccc(-c3nc4ccccc4[nH]3)cc2)c1 | -2 | -6% | -1% | -7 | ?
O=C(NCc1cccnc1)/C(=C\c1ccc(-c2ccc(Cl)c(Cl)c2)o1)S(=O)(=O)c1ccccc1 | -5 | 10µM* | 5.6µM* | -6 | 8.9µM*
Cc1noc(C)c1COc1ccc(C(=O)OCC(=O)Nc2ccc(S(N)(=O)=O)cc2)cc1 | 2 | -4% | nt | 4 | nt
O=C(CN(Cc1ccc(F)cc1)C(=O)Cn1nnc2ccccc21)NCC1CCCO1 (stereo unspecified) | 0 | 10% | 4% | 4 | -45%
CCOC(=O)c1cc2c(nc1C)-c1cc(Cl)cc(Cl)c1OC2O (stereo unspecified) | 9 | 14% | 5% | -5 | -24%
O=C(c1ccco1)N1N=C(c2ccc3nccnc3c2)CC1c1ccccc1 (stereo unspecified) | -1 | 6% | 24% | 2 | 36%

Assay outcomes as filed in PubChem.
